Among the data in the supplement of paper PMC10127200 are Euclidean distance values, retold here.

“And” between values parts separate entries of the source, which are not always exact repeats. Identical values can stand only once. Counter-ions that a name gives are not always drawn.

The subject of this experiment is HEPG2. The experiment can be described thus: Euclidean distance of Cell Painting phenotypic profile (signed KS, 77 features) to DMSO centroid (dimensionless distance); 5 or 10 uM (library dependent); higher = stronger phenotypic change vs DMSO (phenoactivity). Particulars: 48 h. The method in brief:
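Five cancer lines, together with a healthy fibroblast line, received library compounds for 48 h at a library-dependent 10 or 5 uM and 0.1% DMSO final. Harmony then derived 77 features from confocal 20X images (9 fields/well) of the stained cells, scoring each as a signed Kolmogorov-Smirnov statistic against same-plate vehicle wells. After plate-position correction, correlation weighting and replicate averaging at the top dose, phenoactivity was taken as each profile's Euclidean distance to the median vehicle profile.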
As to `CO/N=C(\C(=O)N[C@@H]1C(=O)N2C(C(=O)O)=C(CSC(=O)c3ccco3)CS[C@H]12)c1csc(N)n1` [Ceftiofur], the Euclidean distance came out at 1.81.

In turn, `C[C@H](CCC(=O)O)[C@H]1CC[C@H]2[C@@H]3[C@H](O)C[C@@H]4C[C@H](O)CC[C@]4(C)[C@H]3C[C@H](O)[C@]12C` [Cholic acid] registered an Euclidean distance of 0.875.

Take `O=c1oc2cc(O)ccc2s1` [Tioxolone]: the Euclidean distance was determined as 2.64.

`Cc1cnc(Nc2ccc(OCCN3CCCC3)cc2)nc1Nc1cccc(S(=O)(=O)NC(C)(C)C)c1` displayed an Euclidean distance of 2.96.

`CCCNC(C)C(=O)Nc1ccccc1C` (stereo not drawn) [Prilocaine] had an Euclidean distance of 0.648.

Consider `C[C@H]1CNC(=O)c2cnn3ccc(nc23)N[C@H](C)c2cc(F)ccc2O1`, for which the Euclidean distance was 2.14.

`CNCCc1ccccn1` [Betahistine mesylate] gave an Euclidean distance of 0.422.

For `CCN1CCC[C@H]1CNC(=O)c1cc(S(N)(=O)=O)ccc1OC` [Levosulpiride], the Euclidean distance was found to be 1.73.

Take `S=C(NCc1ccc2c(c1)OCO2)N1CCN(c2ncnc3c2oc2ccccc23)CC1` [Amuvatinib (MP-470)]: the Euclidean distance stood at 2.14.

The compound `Cc1ccc(NC(=O)C2(c3ccc4c(c3)OC(F)(F)O4)CC2)nc1-c1cccc(C(=O)O)c1` [VX-809 (Lumacaftor)] came in with an Euclidean distance of 0.294.

In turn, `CCOC(=O)c1ccc(O)cc1` [Ethylparaben] returned an Euclidean distance of 0.385.

Compound `CCCCCCCCCCCCCCCC(=O)O[C@@H]1[C@@H](O)[C@@H](O)[C@@H]([C@H](NC(=O)[C@@H]2C[C@@H](CCC)CN2C)[C@H](C)Cl)O[C@@H]1SC` [Clindamycin palmitate HCl] came in with an Euclidean distance of 0.578.

As for `CC(=O)c1c(C)c2cnc(Nc3ccc(N4CCNCC4)cn3)nc2n(C2CCCC2)c1=O`, the Euclidean distance was 5.39 and 4.73.

`CC(C)c1ccc(NC(=O)Cn2cnc3c2c(=O)n(C)c(=O)n3C)cc1` had an Euclidean distance of 0.953.

The compound `Cc1ccc(C(=O)Nc2ccc(CN3CCN(C)CC3)c(C(F)(F)F)c2)cc1C#Cc1cnc2cccnn12` showed an Euclidean distance of 4.93.

For the compound `CO[C@@H]1[C@H](OC(=O)/C=C/C=C/C=C/C=C/C(=O)O)CC[C@]2(CO2)[C@H]1[C@@]1(C)O[C@@H]1CC=C(C)C` [Fumagillin], the Euclidean distance turned out to be 1.89.

`O=C(NC1CCNCC1)c1n[nH]cc1NC(=O)c1c(Cl)cccc1Cl` had an Euclidean distance of 2.47.

On to `C[C@H](CS)C(=O)N1CCC[C@H]1C(=O)O` [Captopril], for which the Euclidean distance stood at 2.08.

As for `O=C(OCc1ccccc1)c1ccccc1` [Benzyl benzoate], the Euclidean distance was found to be 0.831.

Regarding `CCCC(=O)[O-].[Na+]` [Sodium butyrate], the Euclidean distance was found to be 0.665.

Turning to `N#CCNC(=O)c1ccc(-c2ccnc(Nc3ccc(N4CCOCC4)cc3)n2)cc1` [Momelotinib (CYT387)], the Euclidean distance is 2.74.

On to `CCc1c2c(nc3ccc(OC(=O)N4CCC(N5CCCCC5)CC4)cc13)-c1cc3c(c(=O)n1C2)COC(=O)[C@]3(O)CC` [Irinotecan HCl Trihydrate], for which the Euclidean distance was 3.19.

In turn, `COC(=O)CCC(=O)CN` [Methyl Aminolevulinate Hydrochloride] registered an Euclidean distance of 0.566.

Consider `O=C(O)c1ccccc1O` [Salicylic acid], for which the Euclidean distance was determined as 0.308.

Compound `CCCC(=O)Nc1ccc(OCC(O)CNC(C)C)c(C(C)=O)c1` (stereo not drawn) [Acebutolol HCl] displayed an Euclidean distance of 0.817.

Consider `CC(=O)O[C@H]1C(=O)[C@@]2(C)[C@H]([C@H](OC(=O)c3ccccc3)[C@]3(O)C[C@H](OC(=O)[C@H](O)[C@@H](NC(=O)c4ccccc4)c4ccccc4)C(C)=C1C3(C)C)[C@]1(OC(C)=O)CO[C@@H]1C[C@@H]2O` [Paclitaxel], for which the Euclidean distance is 2.08.

`Nc1cc(Cl)c(N=C2NCCN2)c(Cl)c1` [Apraclonidine HCl] registered an Euclidean distance of 0.638.

Consider `COc1ccccc1OCC(O)CN1CCN(CC(=O)Nc2c(C)cccc2C)CC1` (stereo not drawn) [Ranolazine], for which the Euclidean distance came out at 1.08.

The compound `C1=N/C2=N/c3ccc(OCCN4CCCC4)c(c3)COC/C=C/COCc3cccc(c3)C(=C1)N2` [Pacritinib (SB1518)] showed an Euclidean distance of 3.79.

As for `CCOC(=O)[C@H](CCc1ccccc1)N[C@@H](C)C(=O)N1[C@H](C(=O)O)C[C@H]2CCCC[C@@H]21` [Trandolapril], the Euclidean distance is 0.562.

In the case of `CC(=C(CCOC(=O)C(C)C)SSC(CCOC(=O)C(C)C)=C(C)N(C=O)Cc1cnc(C)nc1N)N(C=O)Cc1cnc(C)nc1N` (stereo in doubt) [Sulbutiamine], the Euclidean distance is 0.637.

Compound `CCN(CCO)CCCC(C)Nc1ccnc2cc(Cl)ccc12` (stereo not drawn) [Hydroxychloroquine Sulfate] registered an Euclidean distance of 2.92.

`CC(C)c1onc(-c2c(Cl)cccc2Cl)c1COc1ccc(/C=C/c2cccc(C(=O)O)c2)c(Cl)c1` displayed an Euclidean distance of 1.42.
